PubChem BioAssay (NCATS)
Values joined by “and” are separate entries in the source; they are usually repeats but may differ in a detail not shown here. Equal values may be shown once. Results filed as inconclusive are left out. Active and inactive are the calls of the source. Unless noted, the call rests on the fitted dose curve; in most records, active means well fitted curve in the direction sought with a large enough effect; inconclusive means small, poorly fitted or top-dose-only effect, or another doubt; inactive means no such curve, though single readings can be large; an effect the other way counts as inactive or inconclusive.

How the values were obtained:
[1] = biological target: Retinoic acid receptor RXR-alpha (Homo sapiens) (UniProt P19793); assay: qHTS assay for small molecule antagonists of retinoid X receptor alpha signaling (AID 588546; active means well fitted inhibition curve with a large enough effect in the signal ratio, with a control signal flat, not every such curve was filed as active; the % refers to the signal ratio;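 further: cells stimulated with 9-cis-retinoic acid as agonist; on the % scale 0 is the no-effect control and ±100 the full control effect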); conditions: HEK293T RXRa-UAS-bla, beta-lactamase ratio, antagonist mode
Summary of the method: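 Beta-lactamase reporter inhibition, read as CCF4 fluorescence ratio (ex 405, em 460/530 nm) after 2 h at RT. HEK293T UAS-bla cells, 2500/well, were stimulated with 9-cis-RA at 500 or 100 nM final alongside test compound for 18 h at 37 C.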

[2] = biological target: Thyroid hormone receptor beta (Homo sapiens) (UniProt P10828); assay: qHTS assay for small molecule antagonists of thyroid hormone receptor beta signaling (AID 588547; active means well fitted inhibition curve with a large enough effect in the signal ratio, with a control signal flat, not every such curve was filed as active; the % refers to the signal ratio;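 further: cells stimulated with 0.4 nM T3 agonist during compound exposure; on the % scale 0 is the no-effect control and ±100 the full control effect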); conditions: TR-UAS-bla HEK293, beta-lactamase ratio, antagonist mode, 18 h
Summary of the method: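 Inhibition of T3-driven (0.4nM final) beta-lactamase reporter activity was measured over 0.59 nM to 92 uM compound after 18 h at 37 C. The cells were GripTite HEK293 TR-UAS-bla in charcoal/dextran-stripped serum, with CCF4 ratio read-out and IC50 from Hill fits.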

[3] = qHTS assay for small molecule activators of the p53 signaling pathway (AID 651743; active means well fitted activation curve with a large enough effect in the signal ratio, not every such curve was filed as active; the % refers to the signal ratio; further: % of control where 0% means no effect); conditions: HCT-116 p53RE-bla, beta-lactamase FRET ratio, 16 h; activation: stronger effect = higher value
Summary of the method: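 Screen for p53 pathway agonists uses stably transfected p53RE-bla HCT-116 cells, 4,000 per well, treated 16 h at 37 C with compounds in DMSO.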

[4] = qHTS assay for small molecule activators of the nuclear factor-kappa B (NF-kB) signaling pathway (AID 651749; active means well fitted activation curve with a large enough effect in the signal ratio; the % refers to the signal ratio; further: % of control where 0% means no effect); conditions: NF-kB-bla ME-180 cells, beta-lactamase FRET ratio, 16 h; activation: stronger effect = higher value
Summary of the method: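 Stably transfected ME-180 line; NF-kB response element upstream of beta-lactamase. Treatment: compound or DMSO, 16 hr. Detection: fluorescent FRET substrate.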

[5] = qHTS assay for small molecule disruptors of the mitochondrial membrane potential - 1 hr assay (AID 651754; calls by dose curve; further: potency means the concentration at half of the fitted maximal effect; nearly all actives have a fitted effect of over 35% in size)
Summary of the method: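 HepG2 cells, attached overnight at 37C, were exposed to compound or DMSO vehicle for 1 hr at 37C, 5% CO2, then stained with Mito-MPS dye for 30 min. Red aggregate versus green monomer fluorescence reports membrane potential.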

[6] = qHTS assay for small molecule disruptors of the mitochondrial membrane potential - 5 hr assay (AID 651755; calls by dose curve; further: potency means the concentration at half of the fitted maximal effect; nearly all actives have a fitted effect of over 40% in size)
Summary of the method: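 HepG2, 2,000 cells/well, overnight attach; cpd or DMSO 5 hr, 37C/5% CO2; Mito-MPS 30 min 37C; fluor 490/535 + 540/590 nm.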

[7] = biological target: Tumor necrosis factor (Homo sapiens) (UniProt P01375); assay: qHTS assay to identify small molecules that stimulate Tumor Necrosis Factor-alpha (TNF-alpha) secretion (AID 651757; active means well fitted curve in the direction sought with a large enough effect in the signal ratio; the % refers to the signal ratio; further: 0% is about no effect)
Summary of the method: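 THP-1 cells were exposed to compounds for 17 hrs at 37 C, after which secreted TNF-alpha was measured by homogeneous HTRF (TR-FRET) using cryptate- and XL665-labeled anti-TNF-alpha antibodies, read after 3 hr at room temperature.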

[8] = biological target: Peroxisome proliferator-activated receptor alpha (Homo sapiens) (UniProt Q07869); assay: qHTS assay for small molecule agonists of the peroxisome proliferator-activated receptor alpha (PPARalpha) signaling pathway (AID 651778); conditions: PathHunter PPARalpha complementation, chemiluminescence, 6 h; stronger effect = higher value; further: % of control where 0% means no effect
Summary of the method: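 Chemiluminescence from complemented enzyme reported PPARalpha activation in cells after 6 hr of compound treatment at 37 C. The detection reagent was incubated for 60 min at room temperature, and compounds were scored as agonists.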

[9] = biological target: Nuclear receptor ROR-gamma (Homo sapiens) (UniProt P51449); assay: qHTS assay for small molecule antagonists of the retinoid-related orphan receptor gamma (ROR-gamma) signaling pathway (AID 651802); further: potency means the concentration at half of the fitted maximal effect; nearly all actives have a fitted effect of over 60% in size
Summary of the method: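 CHO cells carrying TET-inducible ROR-gamma and an ROR response element–luciferase reporter were exposed to compound, then induced with doxycycline. After 16hr at 37C, luminescence was read; lower signal indicates antagonism.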

[10] = qHTS assay for small molecule agonists of the antioxidant response element (ARE) signaling pathway measured by Nrf2-dependant transcriptional activity (AID 720636; active means well fitted curve in the direction sought with a large enough effect in the repeat runs; an effect the other way counts as inactive or inconclusive;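 further: HepG2 cells with an ARE-driven luciferase reporter; % of control where 0% means no effect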)
Summary of the method: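 We exposed ARE-luc HepG2 cells, seeded in assay medium with 1% dialyzed FBS and allowed 6 hr to adhere, to test compounds overnight (16 hr, 37 C) before measuring luciferase with ONE-Glo.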

[11] = qHTS assay for small molecule agonists of the antioxidant response element (ARE) signaling pathway measured by Nrf2-dependant transcriptional activity - cell viability counter screen (AID 720653; active means well fitted curve in the direction sought with a large enough effect in the repeat runs; an effect the other way counts as inactive or inconclusive; further: on the % scale 0 is the no-effect control and ±100 the full control effect); conditions: ARE-bla HepG2 viability, CellTiter-Glo ATP luminescence, 16 h; stronger effect = lower value
Summary of the method: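 Cytotoxicity counter screen: intracellular ATP quantified by CellTiter-Glo luminescence in the same ARE-bla HepG2 plates, after 16 h compound exposure and a 2 h beta-lactamase substrate step.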

[12] = qHTS assay for cell viability of HEK293 cells (AID 743288); conditions: ATP luminescence (CellTiter-Glo), 18 h; max response: stronger effect = lower value; further: on the % scale 0 is the no-effect control and ±100 the full control effect; nearly all actives have a fitted effect of over 50% in size
Summary of the method: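 Luminescent ATP quantitation served as the viability read-out. Cells (parental HEK293, 2,000/well) received compounds after at least 5 h at 37 C and were exposed for 18 h before a 30 min room-temperature reagent step.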

[13] = qHTS assay for cell viability of the p53RE-bla HCT-116 cell line (AID 743292); further: on the % scale 0 is the no-effect control and ±100 the full control effect; nearly all actives have a fitted effect of over 55% in size
Summary of the method: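 In this qHTS counter-screen, metabolically competent p53RE-bla HCT-116 cells were counted via their ATP content. Compounds were applied for 16 h at 37 C and luciferase-coupled luminescence was measured.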

[14] = biological target: Catechol O-methyltransferase (Homo sapiens) (UniProt P21964); assay: Confirmatory Screen for Target Class Profiling of Small Molecule Inhibitors of Methyltransferases (AID 1745852; calls by dose curve; further: potency means the concentration at half of the fitted maximal effect); conditions: MTase-Glo luminescence, SAH detection, recombinant enzyme; measured here: COMT max response; stronger effect = lower value
[15] = biological target: Guanidinoacetate N-methyltransferase (Homo sapiens) (UniProt Q14353); assay: as above; conditions: MTase-Glo luminescence, SAH detection, recombinant enzyme; activity change, negative = inhibition: at 85.7 µM (top of the series) unless noted
[16] = biological target: Nicotinamide N-methyltransferase (Homo sapiens) (UniProt P40261); assay: as above; conditions: MTase-Glo luminescence, SAH detection, recombinant enzyme; measured here: NNMT max response; stronger effect = lower value
[17] = biological target: Phenylethanolamine N-methyltransferase (Homo sapiens) (UniProt P11086); assay: as above; conditions: MTase-Glo luminescence, SAH detection, recombinant enzyme; measured here: PNMT max response; stronger effect = lower value
[18] = biological target: Glutathione peroxidase 1 (Homo sapiens) (UniProt P07203); assay: Primary qHTS Assay for Inhibitors of Recombinant Selenoprotein Glutathione Peroxidase 1 (GPX1) (AID 1845191); further: on the % scale 0 is the no-effect control and ±100 the full control effect; nearly all actives have a fitted effect of over 65% in size
Summary of the method: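 10 nM GPX1 + cpd, 30 min RT; start w/ 1 mM GSH, 0.5 mM cumene hydroperoxide, 0.5 mM NADPH, 100 nM GR, 0.01% BSA; buffer 50 mM Tris-HCl pH 7.5, 2 mM EDTA, 150 mM NaCl; Fl 340/450, 0 & 15 min.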

[19] = biological target: Nuclear receptor subfamily 1 group I member 2 (Rattus norvegicus) (UniProt Q9R1A7); assay: qHTS assay for small molecule activators of the rat pregnane X receptor (rPXR) signaling pathway (AID 651751; call rule not given here; further: 0% is about no effect); conditions: rPXR reporter cells, luciferase (One-Glo), 24 h
Chain of Nuclear receptor subfamily 1 group I member 2 (Rattus norvegicus) (Q9R1A7 whole entry, looked up): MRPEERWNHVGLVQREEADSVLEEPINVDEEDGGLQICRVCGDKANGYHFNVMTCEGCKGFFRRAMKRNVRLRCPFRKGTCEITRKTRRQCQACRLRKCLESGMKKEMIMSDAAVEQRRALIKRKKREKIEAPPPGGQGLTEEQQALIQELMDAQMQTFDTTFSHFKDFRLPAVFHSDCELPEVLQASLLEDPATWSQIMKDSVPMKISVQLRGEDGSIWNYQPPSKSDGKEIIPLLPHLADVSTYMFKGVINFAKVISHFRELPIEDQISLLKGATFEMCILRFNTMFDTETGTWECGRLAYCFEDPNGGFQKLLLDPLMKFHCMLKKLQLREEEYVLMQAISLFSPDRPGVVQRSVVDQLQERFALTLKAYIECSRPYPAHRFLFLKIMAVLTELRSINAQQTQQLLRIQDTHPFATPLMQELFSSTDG

Chain of Peroxisome proliferator-activated receptor alpha (Homo sapiens) (Q07869 whole entry, looked up): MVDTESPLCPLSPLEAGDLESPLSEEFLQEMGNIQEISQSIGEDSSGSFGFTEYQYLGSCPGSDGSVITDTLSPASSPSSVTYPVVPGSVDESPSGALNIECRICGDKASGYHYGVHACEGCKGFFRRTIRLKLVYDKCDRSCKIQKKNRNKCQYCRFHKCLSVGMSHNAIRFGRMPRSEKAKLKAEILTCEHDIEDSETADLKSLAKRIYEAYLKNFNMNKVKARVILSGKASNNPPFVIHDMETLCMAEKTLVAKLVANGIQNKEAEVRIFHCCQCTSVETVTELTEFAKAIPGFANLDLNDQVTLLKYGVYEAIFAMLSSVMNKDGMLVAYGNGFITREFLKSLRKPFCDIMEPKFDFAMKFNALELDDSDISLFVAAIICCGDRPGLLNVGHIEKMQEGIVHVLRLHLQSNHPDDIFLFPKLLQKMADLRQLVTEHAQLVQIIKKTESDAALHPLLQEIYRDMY
Chain of Tumor necrosis factor (Homo sapiens) (P01375 whole entry, looked up): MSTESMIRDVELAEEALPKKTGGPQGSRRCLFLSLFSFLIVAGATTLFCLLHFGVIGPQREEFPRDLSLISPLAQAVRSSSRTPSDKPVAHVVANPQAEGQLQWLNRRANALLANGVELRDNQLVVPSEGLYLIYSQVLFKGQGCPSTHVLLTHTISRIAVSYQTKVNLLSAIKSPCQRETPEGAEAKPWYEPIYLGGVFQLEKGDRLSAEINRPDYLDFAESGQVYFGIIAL
Chain of Thyroid hormone receptor beta (Homo sapiens) (P10828 whole entry, looked up): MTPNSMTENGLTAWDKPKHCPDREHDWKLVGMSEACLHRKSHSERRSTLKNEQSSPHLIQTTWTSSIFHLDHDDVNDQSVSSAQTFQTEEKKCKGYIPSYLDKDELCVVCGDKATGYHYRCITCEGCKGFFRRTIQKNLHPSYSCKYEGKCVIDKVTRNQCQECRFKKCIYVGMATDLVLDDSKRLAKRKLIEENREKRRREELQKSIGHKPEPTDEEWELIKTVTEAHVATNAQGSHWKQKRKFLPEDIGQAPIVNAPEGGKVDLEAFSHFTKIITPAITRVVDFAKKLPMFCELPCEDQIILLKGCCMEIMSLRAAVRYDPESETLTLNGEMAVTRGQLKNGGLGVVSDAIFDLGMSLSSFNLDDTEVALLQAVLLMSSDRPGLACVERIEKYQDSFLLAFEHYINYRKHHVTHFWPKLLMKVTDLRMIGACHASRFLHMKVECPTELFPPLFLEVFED
Chain of Retinoic acid receptor RXR-alpha (Homo sapiens) (P19793 whole entry, looked up): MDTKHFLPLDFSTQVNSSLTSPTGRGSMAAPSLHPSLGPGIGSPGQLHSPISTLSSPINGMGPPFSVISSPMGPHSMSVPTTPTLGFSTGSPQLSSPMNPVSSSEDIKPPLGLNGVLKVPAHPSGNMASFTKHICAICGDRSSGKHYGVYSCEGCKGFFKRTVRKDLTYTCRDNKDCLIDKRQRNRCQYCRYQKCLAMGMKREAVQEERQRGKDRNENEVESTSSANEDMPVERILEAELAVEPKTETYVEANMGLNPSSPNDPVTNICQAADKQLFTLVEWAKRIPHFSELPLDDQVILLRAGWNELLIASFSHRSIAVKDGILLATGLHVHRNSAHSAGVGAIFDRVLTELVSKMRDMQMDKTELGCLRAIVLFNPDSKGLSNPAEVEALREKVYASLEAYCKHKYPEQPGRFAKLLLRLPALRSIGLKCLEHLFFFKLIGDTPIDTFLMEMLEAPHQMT
Chain of Glutathione peroxidase 1 (Homo sapiens) (P07203 whole entry, looked up): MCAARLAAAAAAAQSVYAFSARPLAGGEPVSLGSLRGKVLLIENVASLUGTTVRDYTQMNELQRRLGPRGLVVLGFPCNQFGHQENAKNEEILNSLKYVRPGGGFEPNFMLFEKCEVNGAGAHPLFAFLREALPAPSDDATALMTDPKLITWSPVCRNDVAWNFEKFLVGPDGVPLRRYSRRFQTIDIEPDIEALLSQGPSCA
Chain of Catechol O-methyltransferase (Homo sapiens) (P21964 whole entry, looked up): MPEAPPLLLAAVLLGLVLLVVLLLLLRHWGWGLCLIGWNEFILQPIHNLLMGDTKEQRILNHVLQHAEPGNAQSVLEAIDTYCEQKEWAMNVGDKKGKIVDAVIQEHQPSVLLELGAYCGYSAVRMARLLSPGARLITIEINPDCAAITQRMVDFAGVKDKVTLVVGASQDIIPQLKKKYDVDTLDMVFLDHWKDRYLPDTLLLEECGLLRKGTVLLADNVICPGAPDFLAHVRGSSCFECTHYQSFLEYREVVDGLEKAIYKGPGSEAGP
Chain of Nuclear receptor ROR-gamma (Homo sapiens) (P51449 whole entry, looked up): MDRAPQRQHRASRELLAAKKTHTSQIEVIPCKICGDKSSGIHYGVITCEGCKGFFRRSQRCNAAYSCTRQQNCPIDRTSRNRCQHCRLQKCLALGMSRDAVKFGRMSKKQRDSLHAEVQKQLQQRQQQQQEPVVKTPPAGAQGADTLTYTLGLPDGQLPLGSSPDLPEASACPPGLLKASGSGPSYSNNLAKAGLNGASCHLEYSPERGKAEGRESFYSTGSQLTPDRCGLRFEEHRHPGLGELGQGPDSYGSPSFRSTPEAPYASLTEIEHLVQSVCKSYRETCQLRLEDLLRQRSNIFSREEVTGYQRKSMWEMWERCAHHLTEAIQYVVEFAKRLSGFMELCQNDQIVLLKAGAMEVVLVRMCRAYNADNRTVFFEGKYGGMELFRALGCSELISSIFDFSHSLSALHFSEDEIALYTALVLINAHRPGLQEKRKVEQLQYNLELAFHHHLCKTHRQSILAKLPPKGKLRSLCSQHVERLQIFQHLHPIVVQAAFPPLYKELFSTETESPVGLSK
Chain of Phenylethanolamine N-methyltransferase (Homo sapiens) (P11086 whole entry, looked up): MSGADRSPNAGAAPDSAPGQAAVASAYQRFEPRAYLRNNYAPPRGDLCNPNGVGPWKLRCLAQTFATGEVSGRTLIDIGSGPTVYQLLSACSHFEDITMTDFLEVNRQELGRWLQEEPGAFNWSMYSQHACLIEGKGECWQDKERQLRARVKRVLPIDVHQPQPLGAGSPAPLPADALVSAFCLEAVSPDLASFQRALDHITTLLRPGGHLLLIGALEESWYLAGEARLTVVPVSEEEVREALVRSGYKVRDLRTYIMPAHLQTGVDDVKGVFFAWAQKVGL
Chain of Nicotinamide N-methyltransferase (Homo sapiens) (P40261 whole entry, looked up): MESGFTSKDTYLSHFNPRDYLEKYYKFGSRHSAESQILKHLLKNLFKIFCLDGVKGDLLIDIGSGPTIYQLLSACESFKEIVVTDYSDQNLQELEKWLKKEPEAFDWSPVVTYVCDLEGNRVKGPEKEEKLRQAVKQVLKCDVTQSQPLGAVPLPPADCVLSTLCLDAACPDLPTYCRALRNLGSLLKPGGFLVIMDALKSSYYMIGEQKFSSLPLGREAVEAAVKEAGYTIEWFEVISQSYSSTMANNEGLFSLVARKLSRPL

C[C@H]1CCCC(=O)CCC/C=C/c2cc(O)cc(O)c2C(=O)O1
max response [1]: -20.8% (inactive) | activity change % (negative = inhibition) [2]: -19.1% (inactive) and -18.2% (inactive) | activation [3]: 20.6% (inactive) | activation [4]: -2.55% (inactive) and -2.52% (inactive) and -4.61% (inactive) | Potency [5]: 37.6 µM (active) | Potency [6]: 33.5 µM (active) and 37.6 µM (active) | outcome [7]: inactive | max response [8]: -0.403% (inactive) and -3.88% (inactive) and -0.278% (inactive) | Potency [9]: 42.2 µM (active) | outcome [10]: inactive | max response [11]: -27% (inactive) and -18.5% (inactive) | max response [12]: -26.5% (inactive) and -8.31% (inactive) and -15% (inactive) | Potency [13]: inactive | activity [14]: -93% | Potency [15]: 17.1 µM (active) | activity [16]: -84.9% | activity [17]: -95% | Potency [18]: inactive | max response [19]: -12.4% (inactive) and -5.06% (inactive) and -7.58% (inactive)
